Measurements published in PubChem BioAssay (NCI).
Compounds without any hit were thinned out: in the full panel of roughly 79,000, 15% have a hit. Unmarked numbers belong to inactive results. The source made the active and inactive calls. Cut-off read from the data, not from the text of the source: active = growth inhibition above about 70%; inactive = the rest.

Key:
[1] = NCI Yeast Anticancer Drug Screen. Data for the rad50 strain (AID 155);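 note: 0% = growth of vehicle-only cultures of the same strain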; details: S. cerevisiae rad50 strain growth inhibition, active compounds read high
Method in brief: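 Relative growth inhibition (compound vs vehicle) was measured in yeast with a defined repair-gene alteration.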

[2] = NCI Yeast Anticancer Drug Screen. Data for the mec2-1 strain (AID 157); details: S. cerevisiae mec2-1 strain, active compounds read high
Method in brief: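 Cells of the genetically defined mec2-1 yeast strain are incubated with test compound. Inhibition of growth is calculated against vehicle-treated controls.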

[3] = NCI Yeast Anticancer Drug Screen. Data for the sgs1 mgt1 strain (AID 161);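 note: 0% = growth of cultures given vehicle only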; details: S. cerevisiae sgs1 mgt1 strain, active compounds read high
Method in brief: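 Mutant yeast exposed to compound; growth scored against vehicle-only wells.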

[4] = NCI Yeast Anticancer Drug Screen. Data for the cln2 rad14 strain (AID 165);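 note: 0% = growth equal to vehicle treated cultures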; details: S. cerevisiae cln2 rad14 strain, active compounds read high
Method in brief: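 The screen exposed genetically defined yeast (cln2 rad14) to test compounds and scored growth inhibition relative to vehicle-treated controls.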

[5] = NCI Yeast Anticancer Drug Screen. Data for the bub3 strain (AID 167); details: S. cerevisiae bub3 mutant strain, active compounds read high
Method in brief: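 Screening used yeast with an engineered genetic alteration affecting cell cycle control. Compound-exposed cultures were compared with vehicle cultures, and reduced growth was taken as inhibition.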

[6] = NCI Yeast Anticancer Drug Screen. Data for the mlh1 rad18 strain (AID 175); details: S. cerevisiae mlh1 rad18 strain growth inhibition, active compounds read high
Method in brief: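 Compound-treated yeast growth, normalised to vehicle controls. Strain bears defined DNA repair mutations.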

[7] = at 5.0 µM (retest, dose inferred, filed as 0.5)
[8] = at 50.0 µM (retest, dose inferred, filed as 5.0)

Row | SMILES | growth inhibition [1, 7] | growth inhibition [1, 8] | growth inhibition ([1]; at 50.0 µM) | growth inhibition [2, 7] | growth inhibition [2, 8] | growth inhibition ([2]; at 50.0 µM) | growth inhibition [3, 7] | growth inhibition [3, 8] | growth inhibition ([3]; at 50.0 µM) | growth inhibition [4, 7] | growth inhibition [4, 8] | growth inhibition ([4]; at 50.0 µM) | growth inhibition [5, 7] | growth inhibition [5, 8] | growth inhibition ([5]; at 50.0 µM) | growth inhibition [6, 7] | growth inhibition [6, 8] | growth inhibition ([6]; at 50.0 µM)
1 | CCC[CH2][Sn]([S][Sn]([CH2]CCC)([c]1ccccc1)[c]1ccccc1)([c]1ccccc1)[c]1ccccc1 | 97% (active) | 94% (active) | 99.3% (active) | 93% (active) | 95% (active) | 99.5% (active) | 99% (active) | 93% (active) | 99.5% (active) | 97% (active) | 83% (active) | 98% (active) | 98% (active) | 87% (active) | 98.8% (active) | 98% (active) | 91% (active) | 99.3% (active)
2 | C/C(=N/NC(N)=S)C(CN(C)C)C(C1=C(O)c2ccccc2OC1)c1ccccc1 (centres undefined) | 8% | 8% | 68% | 2% | 2% | 52.5% | 4% | 4% | 78.3% (active) | -1% | -1% | 65.8% | 12% | 12% | 65.2% | 0% | 0% | 66.8%
3 | COc1ccc(C(=O)c2ccc([N+](=O)[O-])cc2)cc1 | -1% | -19% | -4.55% | 7% | -9% | -12.2% | 3% | 0% | -3.8% | -15% | -47% | 53.4% | 9% | -17% | 17.5% | 13% | 0% | -21.6%
4 | CC(=O)SC1C(=O)N(C)C(SC(C)=O)C(=O)N1C (centres undefined) | -5% | -21% | 95.8% (active) | -5% | 11% | 97% (active) | 0% | 55% | 96.6% (active) | -1% | 0% | 95% (active) | 0% | -3% | 95.6% (active) | -2% | 70% (active) | 96.5% (active)
5 | CCC1=CCC2C(=O)c3cc4ccccc4cc3C(=O)C2C1 (centres undefined) | 11% | 26% | 89.3% (active) | 11% | 64% | 96.2% (active) | 9% | -4% | 89.6% (active) | 2% | 20% | 37.5% | 10% | 61% | 93% (active) | 7% | 46% | 94.8% (active)
6 | CC(NNC(=S)NCc1ccccc1)c1cc2ccccc2cn1 (centres undefined) | 12% | 88% (active) | 82.2% (active) | 9% | 93% (active) | 80.8% (active) | 14% | 91% (active) | 86.9% (active) | 3% | 79% (active) | 80% (active) | 11% | 93% (active) | 83.7% (active) | 19% | 93% (active) | 89.7% (active)
7 | CC(=O)Nc1ccc(/C=c2\sc3nnc(-c4cccnc4)n3c2=O)cc1 | 33% | 87% (active) | 89.8% (active) | 7% | 91% (active) | 88% (active) | 6% | 78% (active) | 87.2% (active) | -5% | 58% | 71% (active) | 8% | 94% (active) | 80.5% (active) | -17% | 95% (active) | 86.5% (active)
8 | CCCCCCCCCCCCOC(=O)CC1CC(C(C)=O)C1(C)C (centres undefined) | 2% | -9% | 18.5% | 0% | -7% | -20.8% | 0% | -7% | 24.1% | 1% | -8% | 84.3% (active) | -3% | -13% | 11.2% | 25% | -4% | 41.2%
9 | CCCCCCCCCCCC[N+](C)(C)C (tested in a mixture with another compound) | -7% | 99% (active) | 67.9% | 5% | 99% (active) | 93.8% (active) | -4% | 98% (active) | 49.2% | 5% | 98% (active) | 10.6% | 20% | 99% (active) | 88.5% (active) | 0% | 98% (active) | 64%
10 | COc1ccccc1CN1CCCN(Cc2ccccc2OC)C1c1ccccc1F | 2% | -2% | 55.9% | -9% | -11% | 43.5% | 4% | 8% | 62.6% | 1% | -1% | 36.6% | 0% | -5% | 78.8% (active) | 16% | 16% | 41%
11 | Cc1ccc2c(n1)C(=O)C=CC2=O | 25% | 94% (active) | 80.1% (active) | 5% | 94% (active) | 89.5% (active) | 22% | 90% (active) | 80.8% (active) | 22% | 77% (active) | 22.9% | 20% | 97% (active) | 80.8% (active) | 17% | 93% (active) | 36.2%
12 | Clc1ccc(C2SCc3nc4ccccc4n32)c(Cl)c1 (centres undefined) | -7% | 96% (active) | 99% (active) | -6% | 97% (active) | 99.1% (active) | 4% | 95% (active) | 99.2% (active) | -17% | 98% (active) | 97.9% (active) | 9% | 96% (active) | 98.7% (active) | -10% | 94% (active) | 71.9% (active)
13 | COC(=O)C(=O)C(C(=O)Nc1cccc(C)c1C)C1Sc2ccccc2NC1=O (centres undefined) | 99% (active) | 99% (active) | 51.1% | 88% (active) | 88% (active) | 70.2% (active) | 99% (active) | 99% (active) | 69.5% | 95% (active) | 95% (active) | 52.8% | 65% | 65% | 81.7% (active) | 92% (active) | 92% (active) | 81.5% (active)
14 | Cc1cc(N=O)c(NO)cc1C | 3% | 29% | 95.8% (active) | 16% | 29% | 79.7% (active) | 6% | 22% | 79.7% (active) | 2% | 16% | 65.7% | 28% | 61% | 92.5% (active) | 18% | 81% (active) | 88.8% (active)
15 | CCCCCCCCCCC[n+]1ccc(C#N)cc1 | -6% | 64% | 91.8% (active) | 10% | 84% (active) | 57.7% | 14% | 91% (active) | 92.5% (active) | 16% | 56% | 76.8% (active) | -5% | 75% (active) | 77.6% (active) | 10% | 76% (active) | 91.6% (active)
16 | COC(=O)C1=C(C)NC(C)=C(C(=O)OC)C1c1ccc(NCc2ccccc2)c([N+](=O)[O-])c1 | 4% | 59% | 16.9% | 0% | 53% | 3.65% | -1% | 73% (active) | 12.3% | 0% | 74% (active) | 0.55% | 1% | 68% | 6.45% | 0% | 71% (active) | 40.1%
17 | CCOc1ccc2nc(NC(=O)c3c/c(=N\NC(=O)C[N+](C)(C)C)c4ccc(O)cc4o3)sc2c1 | 57% | 64% | 99.3% (active) | 28% | 53% | 99.6% (active) | 33% | 65% | 99.3% (active) | 13% | 61% | 98.6% (active) | 62% | 62% | 99.3% (active) | 41% | 52% | 99.2% (active)
18 | CC1/C=C/C=C/CC/C=C/C=C/C=C/C=C/C(OC2OC(C)C(O)C(N)C2O)CC2OC(CC(O)C(O)CCC(O)CC(O)CC(O)CC(=O)OC(C)C(C)C1O)CC(O)C2C(=O)O (centres undefined) | 98% (active) | 100% (active) | 99.3% (active) | 96% (active) | 100% (active) | 99.3% (active) | 56% | 100% (active) | 99.2% (active) | 93% (active) | 100% (active) | 99.1% (active) | 99% (active) | 100% (active) | 99.2% (active) | 97% (active) | 99% (active) | 98.5% (active)
